Records with an inconclusive call do not appear. Entries that show only a call come without a potency. Calls of active or inactive are those of the source. Calls follow the shape of the dose curve; as a rule, active = well fitted inhibition curve with a large enough effect; inconclusive = small, poorly fitted or top-dose-only effect; inactive = flat fitted curve, though single readings scatter.
Test: BET inhibitor-based combinations targeting novel dependencies in MECOM-rearranged (r) AML: AML-191 cell line (AID 2202236; also: nearly all actives have a fitted effect of over 35% in size)
Conditions: AML-191 viability, CellTiter-Glo luminescence, 48 h; series mostly up to 46 µM
Text: Ecotropic viral insertion site 1 (EVI1) is located on chromosome 3q26.2 as part of the MECOM (MDS and EVI1 complex) locus. Under normal hematopoiesis, EVI1 is a regulator of hematopoietic stem cell maintenance and self-renewal and EVI1 levels decrease as the cells differentiate. In approximately 5-10% of de novo acute myeloid leukemia (AML) EVI1 is aberrantly expressed, including Chromosomal inv(3)(q21;q26.2) or t(3;3)(q21;q26.2) alterations (MECOM-r) that account for about 50% of AML with EVI1 overexpression 31. AMLs with high levels of EVI1 have a poor prognosis and an overall survival time averaging between 10-14 months. EVI1 overexpression confers resistance in leukemia cells, highlighting the need to develop new targeted therapies for EVI1 overexpressing AMLs.
Here, we performed an unbiased chemical drug screening by evaluating the single agent activity of a collection of 2,480 oncology-focused, approved and investigational drugs (NCATS Mechanism Interrogation Plates, MIPE v5.0) against a panel of seven AML cell lines. These included four MECOM-r cell-lines (AML-191, AML-194, UCSD-AML1 and HNT-34) and three non-MECOM-r AMLs (MV4-11, OCI-AML3 and SET-2). Exploiting the mechanistic redundancy built in the library, we identified target-level sensitivities in MECOM-r AML cells and relative activity as compared to other AML subtypes.
A collection of 2480 mechanistically annotated dugs (MIPE v5.0) was used to screen four 3q26.2 rearranged AML cell lines and three non-3q26.2 rearranged AML cell lines. This library purposely exploits redundancy by including multiple inhibitors of key onco-targets, while simultaneously encompassing mechanistic diversity, targeting more than 800 distinct mechanisms of action. Briefly, cells were seeded in 5 uL of growth media using a Multidrop Combi dispenser into 1536 well white polystyrene tissue culture treated plates (Corning) at a density of 500cells/well. For each cell-line, for each of the 2480 drugs in MIPE v5.0 library, an 11-point dose curve was generated via a 1536 pin-tool. Plates were incubated for 48 hr at standard incubator conditions, covered by a stainless steel gasketed lid to prevent evaporation. Cell viability was determined by luminescence based, Cell Titer Glo assay (Promega). In detail, 3 uL of Cell Titer Glo were added to each well and plates were incubated at room temperature for 15 min with a stainless-steel lid in place. Luminescence readings were taken using a Viewlux (PerkinElmer) with a 2 s exposure time per plate. Compound dose-response curves were normalized to DMSO and empty well controls on each plate. Quantitative drug activity data from dose-response curves was determined utilizing area Under the Curve (AUC) and Z-transformed AUC (Z-AUC, a mean-centering transformation applied to each individual cell-line screened).
Potency is read from the fitted curve at half-maximal effect.

| SMILES | viability (% of control) | Potency |
| --- | --- | --- |
| O=C(O)c1cn(C2CC2)c2cc(N3CCNCC3)c(F)cc2c1=O | 102% [at 8.46 µM] (inactive) | – |
| C=CC(=O)Nc1cccc(Nc2nc(Nc3ccc(OCCOC)cc3)ncc2F)c1 | – | 8.33 µM (active) |
| O=c1c(O)c(-c2ccc(O)c(O)c2)oc2cc(O)cc(O)c12 | – | inactive |
| CNC[C@H](O)[C@@H](O)[C@H](O)[C@H](O)CO | – | inactive |
| CCN(CC)CCCC(C)Nc1nc(C)cc(Nc2ccc3nc(C)cc(N)c3c2)n1 (stereo not given) | – | inactive |
| NC[C@H]1O[C@H](O[C@@H]2[C@@H](O)[C@@H](O[C@H]3O[C@H](CO)[C@@H](O)[C@H](N)[C@@H]3O)[C@H](N)C[C@@H]2N)[C@H](O)[C@@H](O)[C@H]1O | – | inactive |
| Cc1ccccc1N1C(=O)c2cc(S(N)(=O)=O)c(Cl)cc2NC1C (stereo not given) | – | inactive |
| Nc1ccn(C2CO[C@H](CO)O2)c(=O)n1 (stereo not given in full) | – | inactive |
| Cc1c(F)cc(C(=O)NC2CC2)cc1-c1ccc(C(=O)NCC(C)(C)C)cn1 | – | inactive |
| COc1cc(N2CCC(N3CCN(C)CC3)CC2)ccc1Nc1ncnc(Nc2ccccc2S(=O)(=O)C(C)C)n1 | – | 18.6 µM (active) |
| COc1cc(OC)c(/C=C/S(=O)(=O)Cc2ccc(OC)c(NCC(=O)O)c2)c(OC)c1 | – | 0.235 µM (active) |
| COc1ccc(CCC(=O)Nc2nc3ccc(Cl)cc3s2)cc1OC | – | inactive |
| O=C(O)[C@H](CC(=O)N1C[C@H]2CCCC[C@H]2C1)Cc1ccccc1 | – | inactive |
| CO[C@@H]1[C@@H](OC(N)=O)[C@@H](O)[C@H](Oc2ccc3c(O)c(NC(=O)c4ccc(O)c(CC=C(C)C)c4)c(=O)oc3c2C)OC1(C)C | – | inactive |
| CCOc1cc2ncc(C#N)c(Nc3ccc(OCc4ccccn4)c(Cl)c3)c2cc1NC(=O)/C=C/CN(C)C | – | 5.25 µM (active) |
| Cc1cn(CCN2CCN(c3ccccc3-c3cc(C#N)cc(C(=O)NCCCN4CCCC4)c3)CC2)c2ccccc12 | – | 18.6 µM (active) |
| CCOc1cc2c(c(F)c1OCC)C(=N)N(CC(=O)c1cc(N3CCOCC3)c(OC)c(C(C)(C)C)c1)C2 | – | 16.6 µM (active) |
| CN1CCN(c2ncc(-c3cc(Cl)cc(Cl)c3Cl)c(N)n2)CC1 | – | 16.6 µM (active) |
| NCC1CCC(C(=O)O)CC1 (stereo not given) | – | inactive |
| Cc1ccc(C(=O)Nc2ccc(Oc3cc4cnn(C)c4cc3-c3cn[nH]c3)c(F)c2)c(=O)n1-c1ccc(F)cc1 | – | 6.61 µM (active) |

| SMILES | viability (% of control) | Potency |
| --- | --- | --- |
| CN(Cc1cc(Br)cc(Br)c1N)C1CCCCC1 | – | inactive |
| CC(C)(C)OC(=O)CN(Cc1ccc(Cl)cc1)Cc1ccc([N+](=O)[O-])s1 | – | inactive |
| COCCN1CCN(Cc2ccc(-c3n[nH]c4c3C(=O)c3c(NC(=O)NN5CCOCC5)cccc3-4)cc2)CC1 | – | 0.186 µM (active) |
| CCCCC(=O)O[C@]1(C(=O)CO)[C@@H](C)C[C@H]2[C@@H]3CCC4=CC(=O)C=C[C@]4(C)[C@@]3(F)[C@@H](O)C[C@@]21C | – | 0.0132 µM (active) |
| c1ccc2c(Oc3nc(Nc4ccc(N5CCOCC5)cc4)c4ncn(C5CCCCC5)c4n3)cccc2c1 | – | inactive |
| C[C@H]1COc2c(N3CCN(C)CC3)c(F)cc3c(=O)c(C(=O)O)cn1c23 | – | inactive |
| Fc1cc(-c2cccc3ncc(-c4cnn(C5CCNCC5)c4)nc23)cc(F)c1CN1CCOCC1 | – | 10.5 µM (active) |
| CC(C)NC(=O)N1CC[C@H](N=C2Nc3cc(F)ccc3N(CC(F)F)c3ccc(Cl)cc32)C1 | 98.9% [at 8.46 µM] (inactive) | – |
| Cc1c(CCOc2ccc(C(=O)O)cc2)c2cc(Cl)ccc2n1C(c1ccccc1)c1ccccc1 | – | inactive |
| Cc1nc(C(=O)NCC(=O)O)c(O)c2ccc(Oc3ccccc3)cc12 | – | inactive |
| Cc1cc(Nc2cc(CN3CCOCC3)c3nc(C)c(Cc4ccc(Cl)cc4F)n3n2)n[nH]1 | – | 0.742 µM (active) |
| CCOC(=O)[C@H](CCc1ccccc1)N[C@@H](C)C(=O)N1[C@H](C(=O)O)C[C@@H]2CCC[C@@H]21 | – | inactive |
| Cc1nc([C@](C)(O)CO)sc1-c1cnc(N)c(O[C@H](C)c2cc(F)ccc2-n2nccn2)c1 | – | 0.833 µM (active) |
| Cc1cnc(C(=O)O)c[n+]1[O-] | – | inactive |
| CC(=O)OC1C(C)OC(Oc2c(-c3ccc(O)cc3)oc3cc(O)cc(O)c3c2=O)C(O)C1OC(C)=O (stereo not given) | – | inactive |
| CNc1nc(Nc2cnn([C@H]3CCN(C4COC4)C[C@@H]3F)c2Cl)ncc1C(F)(F)F | – | 16.6 µM (active) |
| Cc1cnc(Nc2ccc(N3CCN(C)CC3)cc2)nc1Nc1cccc(S(=O)(=O)NC(C)(C)C)c1 | – | 2.63 µM (active) |
| COC(=O)Nc1cc(Nc2cc(NC3CC3)c3ncc(C#N)n3n2)c(Cl)c(N2CCN(C)CC2)c1 | – | 2.63 µM (active) |
| CCc1cncnc1N1CCN(Cc2nc3ccc(C(F)(F)F)cc3[nH]2)CC1 | – | 13.2 µM (active) |
| Nc1nc2[nH]cc(CCc3ccc(C(=O)N[C@@H](CCC(=O)O)C(=O)O)cc3)c2c(=O)[nH]1 | – | 0.525 µM (active) |

Reference: PubChem BioAssay (NCATS)
